According to PubChem BioAssay (NCATS):
Results filed as inconclusive are left out. Values without a mark were called inactive. Calls come from the whole dose curve.

The molecules below were run against Peroxisome proliferator-activated receptor delta (Homo sapiens) (UniProt Q03181) (assay: qHTS assay for small molecule agonists of peroxisome proliferator-activated receptor delta signaling (AID 588534;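 note: 0% = DMSO basal wells and 100% = positive control agonist at 10 µM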)). Conditions: HEK293T PPARdelta-UAS-bla, beta-lactamase ratio, 18 h; series mostly up to 76.7 µM; activation: at the top concentration.
Sequence of Peroxisome proliferator-activated receptor delta (Homo sapiens) (Q03181 whole entry, looked up): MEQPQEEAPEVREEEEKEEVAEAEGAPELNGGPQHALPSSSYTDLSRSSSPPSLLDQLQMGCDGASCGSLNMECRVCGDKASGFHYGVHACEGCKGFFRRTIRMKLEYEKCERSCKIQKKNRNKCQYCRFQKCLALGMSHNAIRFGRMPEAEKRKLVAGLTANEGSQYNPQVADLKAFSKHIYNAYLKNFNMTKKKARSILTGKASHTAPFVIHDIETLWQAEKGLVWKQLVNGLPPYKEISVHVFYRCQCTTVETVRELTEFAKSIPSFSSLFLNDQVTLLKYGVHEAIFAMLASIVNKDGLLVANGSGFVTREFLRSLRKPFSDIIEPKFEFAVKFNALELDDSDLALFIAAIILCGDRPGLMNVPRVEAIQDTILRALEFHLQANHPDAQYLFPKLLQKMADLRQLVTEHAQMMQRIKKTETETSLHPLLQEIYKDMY
Procedure, shortened: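 Reporter cells were plated and held 5 hrs at 37 C before compounds were added. After 18 hrs at 37 C, CCF4 dye was loaded for 2 hrs at RT and fluorescence measured.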

Structure (SMILES)	activation [%]
N[C@@H](Cc1c[nH]c2ccc(O)cc12)C(=O)O	9.84
CCOC(=O)C(C)(C)Oc1ccc(Cl)cc1	3.47
CNC(=O)Oc1ccc2c(c1)[C@]1(C)CCN(C)[C@@H]1N2C	-0.252
C[C@]12CCC(=O)C=C1CC[C@@H]1[C@@H]2[C@@H](O)C[C@@]2(C)[C@H]1CC[C@]2(O)C(=O)CO	-5.67
C[C@]12C=CC(=O)C=C1CC[C@H]1[C@@H]3C[C@@H](O)[C@](O)(C(=O)CO)[C@@]3(C)C[C@H](O)[C@@]12F	3.01
CC(=O)[C@@]1(O)CC[C@H]2[C@@H]3CCC4=CC(=O)CC[C@]4(C)[C@H]3CC[C@@]21C	-7.08
